GLP-1R inv ag: GLP-1 receptor (human) inverse agonism | 410,000 tested, 1.6% active | HEK293 GLP-1R CRE-luciferase, luminescence, 24 h; GLP-1R form is constitutively active | P43220 | AID 624417 | Potency, µM (series often up to 38.3 µM), inactives show at the top dose activity change, negative = inhibition, hits mostly inhibitors; further: on the % scale 0 is the no-effect control and ±100 the full control effect; nearly all actives have a fitted effect of over 55% in size
Target sequence (P43220 whole entry, looked up): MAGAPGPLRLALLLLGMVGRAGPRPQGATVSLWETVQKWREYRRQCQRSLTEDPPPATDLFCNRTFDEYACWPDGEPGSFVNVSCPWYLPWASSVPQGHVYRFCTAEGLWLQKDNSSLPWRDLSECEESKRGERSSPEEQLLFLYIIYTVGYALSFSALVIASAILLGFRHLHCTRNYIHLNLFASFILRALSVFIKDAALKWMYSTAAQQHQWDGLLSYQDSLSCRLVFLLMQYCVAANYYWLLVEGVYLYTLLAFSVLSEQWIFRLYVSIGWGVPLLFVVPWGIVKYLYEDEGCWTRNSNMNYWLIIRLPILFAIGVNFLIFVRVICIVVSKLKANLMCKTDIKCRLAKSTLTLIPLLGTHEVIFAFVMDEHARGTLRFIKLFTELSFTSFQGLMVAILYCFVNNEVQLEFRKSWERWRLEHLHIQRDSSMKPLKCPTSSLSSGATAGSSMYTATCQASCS
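HEK293 cells stably co-expressing a cAMP-responsive luciferase reporter and constitutively active GLP-1R were seeded, incubated 12 h, then exposed to compounds for 24 h at 37 C. Luminescence was read 12 min after detection reagent; inverse agonists lower signal.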
GLS inhibitor: inhibitors of human glutaminase (GLS). 410,000 tested, 0.21% active. O94925. Potency, µM (titrated, usually from 45.5 µM), inactives show at the highest dose activity change, negative = inhibition, hits mostly inhibitors. GLS enzymatic activity, qHTS titration. AID 624170; further: on the % scale 0 is the no-effect control and ±100 the full control effect
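Read-out is an Amplex red fluorescence increase coupled through glutamate oxidase and HRP, measured before and after 30 min room-temperature incubation. hKGA is in 45 mM KH2PO4 (pH 8.2) with 0.02% Tween-20; glutamine added as 1mM solution.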
PTHR1 ag: activates the human parathyroid hormone receptor PTHR1; 410,000 tested, 0.075% active; Q03431; HEK293 GP2 PTHR1 cells, GloSensor cAMP luminescence, 1 h; Potency, µM (doses to about 115 µM), for the others: at the highest dose activation, actives largely listed as activators; further: nearly all actives have a fitted effect of over 55% in size
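HEK-293-derived GP2 cells expressing PTHR1 and a GloSensor cAMP reporter, 3,000/well, plated overnight, given luciferin plus IBMX (each 0.5 mM as added) for 1 h at 37 °C, then compound for 1 h at 37 °C. Luminescence was read after 15 min at room temperature.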
GRP78 ERSR act: induces the endoplasmic reticulum stress response in human glioma cells | U87-MG GRP78 promoter luciferase reporter, 16 h | Potency, µM, for inactives: at the top dose activation, most hits filed as activators | 420,000 tested, 0.02% active; further: series mostly up to about 76 µM; % of control where 0% means no effect; nearly all actives have a fitted effect of over 35% in size
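Stably transfected U87-MG glioma cells carrying a GRP78-based luciferase sensor; 16 h compound incubation. Luminescence end-point read 10 min after Bright-Glo addition at room temperature.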
GLP-1R agonist: activates the human GLP-1 receptor; 380,000 tested, 0.007% active; P43220; Potency, µM (highest dose often 45.6 µM), for inactives: top-dose activation, hits mostly activators; HEK293 GLP-1R CRE-luciferase, luminescence, 4-6 h; cells express a hypersensitive GLP-1R form; further: % of control where 0% means no effect
ALOX12 inh: blocks human arachidonate 12S-lipoxygenase. P18054. purified 12hLO, xylenol orange hydroperoxide absorbance. Potency, µM (series often up to 108 µM), for inactives: top-dose activity change, negative = inhibition, usual class: inhibitors. 580,000 tested, 1.1% active; further: on the % scale 0 is the no-effect control and ±100 the full control effect
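Hydroperoxide product was detected by ferrous iron/xylenol orange as the 573 to 405 nm absorbance ratio. Arachidonic acid at 40 uM (final) was turned over for 30 min at room temperature by 150 nM human 12hLO, pH 7.0 Hepes buffer, after 15 min compound preincubation.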
Starred values were filed as active, the others as inactive; i = inactive; ? = inconclusive; / = no result given; ! = a repeat was not active; [ ] = dose if it differs, or a comment. Shown are actives, neighbours in structure and some others; about 2.3% of the full set was active somewhere. The call rests on the fitted dose curve; in most records, active means well fitted curve in the direction sought with a large enough effect; inconclusive means small, poorly fitted or top-dose-only effect, or another doubt; inactive means no such curve, though single readings can be large; an effect the other way counts as inactive or inconclusive. Potency means the concentration at half of the fitted maximal effect.

SMILES	GLP-1R inv ag	GLS inhibitor	PTHR1 ag	GRP78 ERSR act	GLP-1R agonist	ALOX12 inh
Cc1cccc(NC2=C(NC(=O)c3ccccc3)C(=O)c3ccccc3C2=O)c1	?	3.4%	-7.8%	-2.8%	-16.4%	14.1µM*
O=C(O)c1ccc2c(=O)n3c(nc2c1)/C(=C/c1cccc(O)c1)CC3	0.4%	20.8%	i	-0.8%	-3.3%	7.94µM*
COc1cccc(OCC(=O)c2ccc3c(c2)N(CCCC(=O)NCc2ccccc2)C(=O)CO3)c1	/	/	/	/	/	2.5%
O=C(/C=C/c1ccccc1)C1=C(O)C(=O)N(CCO)C1c1ccc2c(c1)OCO2 (configuration not stated)	8.0%	55.4%	-7.0%	0.0%	-1.5%	7.94µM*
O=C(O)c1cccc(-n2cccc2/C=C2\NC(=O)N(Cc3ccc(F)cc3)C2=O)c1	-10.4%	?	-12.2%	-0.4%	0.9%	39.8µM*
COc1cccc(CNCc2c(C(=O)O)c(C)n(Cc3cc(C)ccc3C)c2C)c1OC	/	/	/	/	/	-13.0%
CCOC(=O)C1(CCOc2ccccc2)CCN(Cc2cccc(OCCO)c2)CC1	?	-9.6%	-71.6%	-6.1%	0.1%	4.2%
N#CC(c1ccc(Cl)cc1)c1ccc2c(C(F)(F)F)cc(C(F)(F)F)nc2n1 (configuration not stated)	7.08µM*	12.5%	i	-2.4%	0.2%	29.1%
CCCc1cc(=O)c2c(O)ccc(OC)c2o1	55.7%	-2.3%	i	-4.1%	10.0%	25.1µM*
O=C(NCc1ccccc1)C(CCc1ccccc1)n1c(=O)c(-c2cc3ccccc3[nH]2)nc2ccccc21 (configuration not stated)	5.62µM*	/	i	/	/	2.6%
Cc1cc(C)cc(Oc2nc(-c3ccccc3)cc(C)c2S(C)(=O)=O)c1	4.47µM*	-0.3%	-17.4%[57.5 µM]	-4.7%	3.0%	160.7%
CC1CCN(C(=O)C2CCN(c3nc4ccccc4nc3OC(C)C)CC2)CC1	/	/	/	/	/	-9.4%
O=C(N/N=C/c1cc(Cl)cc([N+](=O)[O-])c1O)c1ccc2c(c1)OCO2	?	-5.0%	-30.2%	3.2%	-0.1%	-13.4%
CCOc1cc(/C=C2\C(=O)N(CCc3ccc(OC)c(OC)c3)C(C)=C2C(=O)OC)ccc1O	11.2%	2.4%	-9.1%	-1.9%	2.1%	?
Cc1ccccc1-c1cc(C(=O)NCc2ccc(OC(F)(F)F)cc2)n(CC2CC(c3cccnc3)=NO2)n1 (configuration not stated)	22.4µM*	2.9%	-16.4%	0.6%	1.6%	-28.9%
CC(/C=C1\SC(=S)N(CCC(=O)Nc2cccc(C(=O)O)c2)C1=O)=C\c1ccccc1	10.8%	10.1%	-21.3%	-1.4%	-0.5%	?
CC1=C[C@@H](CNS(=O)(=O)c2ccccc2)[C@H](C(C)C)C[C@H]1CC(=O)NCCN(C)C	/	/	/	/	/	21.4%
Cc1ccc([C@@H]2CC=C(C(=O)O)[C@H](c3ccc(C(C)(C)C)cc3)N2S(=O)(=O)c2ccc(C)cc2)cc1	?	-5.8%	-36.1%	0.1%	-4.1%	-94.2%
CN(C)C(=O)c1ccc(-c2nccc(Nc3ccc(F)cc3)n2)cc1	/	/	/	-3.2%	/	?
COC(=O)C1(Cc2cc(-c3cccc(Br)c3)no2)CCN(C(=O)OC(C)(C)C)CC1	10µM*	1.8%	-44.1%	0.4%	10.8%	-5.4%
CC(=O)c1cccc(NC(=O)CSc2nncn2CCc2cccs2)c1	/	/	/	/	/	-5.7%
CC1=C(C#N)C(=O)NC(=O)/C1=C\c1ccc(-c2cc(C)c(C)cc2[N+](=O)[O-])o1	12.4%	11.2µM*	-5.4%	-3.5%	11.9%	24.1%
O=C(C1CCN(C(=O)N2CC3CC(C2)[C@H]2CCCC(=O)N2C3)CC1)N1CCc2ccccc2C1 (some centres not stated)	/	/	/	/	/	7.9%
COc1ccc(OC)c(NC(=O)CSCc2cnn(-c3ccccc3)c2-n2cccc2)c1	11.2µM*	-13.3%	-17.6%[57.5 µM]	-3.7%	9.0%	0.0%
Clc1ccc(C(c2cccs2)N2CCNCC2)cc1 (configuration not stated)	4.47µM*	1.3%	i	-7.6%	12.9%	-13.2%
SMILES	GLP-1R inv ag	GLS inhibitor	PTHR1 ag	GRP78 ERSR act	GLP-1R agonist	ALOX12 inh
CCOc1ccc(-c2nc(CSCC(=O)NCCCN3CCOCC3)c(C)o2)cc1	/	/	/	/	/	-9.2%
O=S(=O)(NC[C@H]1O[C@@H](CO)[C@@H](O)[C@H]1N1CCOCC1)c1ccccc1	/	/	/	/	/	-2.1%[176 µM]
CCCCCCCCCC[n+]1cccc(Br)c1	/	/	/	-2.6%	/	/
CCOC(=O)c1cc(-c2csc(Nc3c(C)cc(C)cc3C)n2)on1	-10.9%	18.3%	-20.3%	-12.4%	-19.4%	20µM*
CC(C(=O)NC(C)(C)C)N1CCC(C(=O)NCc2ccco2)CC1 (configuration not stated)	/	/	/	/	/	36.5%
O=C(CCc1nc(-c2ccccc2)no1)NC1CCCN(CCCc2ccccc2)C1 (configuration not stated)	/	/	/	/	/	14.8%
O=C(/C=C/c1ccc(-c2ccccc2Cl)o1)c1ccc(F)cc1	/	/	/	/	/	11.2µM*
CCOc1cc(/C=C2\CCn3c2nc2cc(Cl)ccc2c3=O)ccc1O	0.4%	0.0%	-6.8%	5.7%	-3.0%	-13.7%
CCCC(=O)Nc1oc2c(C)cccc2c(=O)c1-c1ccccc1	/	/	/	/	/	30.9%
CCc1cc(C(c2ccc(OC)cc2)N2CCOCC2)c(NC(=O)c2ccco2)s1 (configuration not stated)	/	/	/	/	/	7.08µM*
COc1ccc(CCNc2nc(-c3cc(OC)c(OC)c(OC)c3)cs2)cc1OC	/	/	/	/	/	7.94µM*
CC1(C)CC(=O)C2=C(C1)Nc1ccccc1S2	-16.6%	10µM*	-7.5%	-8.9%	9.7%	25.1µM*
C[C@H](CO)N1C[C@H](C)[C@H](CN(C)C(=O)Nc2ccc(F)cc2)OCc2ccccc2-c2c(n(C)c3ccccc23)C1=O	10µM*	-1.4%	-25.6%	-2.9%	-1.1%	-1.0%
C=CCNC(=O)c1ccc(-c2nnc3ccc(NC(=O)C4CCC4)cn23)cc1	/	/	/	/	/	21.9%
O=C1c2ccccc2NC(c2cccc([N+](=O)[O-])c2)N1O (configuration not stated)	?	6.2%	-1.0%	-2.8%	0.5%	?
Cn1c(CNc2ccc(Cl)cc2)nnc1SCCN1CCCCC1	3.98µM*	34.3%	i	-7.7%	-13.4%	-12.5%
NC(=O)C(c1ccc(Br)cc1)c1ccc(C(=O)c2ccccc2)cc1 (configuration not stated)	11.2µM*	-5.4%	-19.8%	-3.1%	7.9%	9.3%
COc1cccc(CN(C)CC(C#N)CCC#N)c1OC (configuration not stated)	/	/	/	/	/	3.4%

Screens from PubChem BioAssay.
